This is an account of results in PubChem BioAssay (EPA / NIEHS).

Calls of active or inactive are those of the source. The calls were made as follows: active = hit-call score of the fitted dose curve at least 0.9, where 1 is the maximum; inactive = score below 0.9.

The assay is described as follows: ATG_AP_1_CIS: Attagene CIS-FACTORIAL HepG2 Assay for human Activator Protein 1 (AP-1) (AID 2282931). The following applies: HepG2 Attagene cis-factorial AP-1 reporter mRNA; actives raise or lower the signal. As to the method: ATG_CIS is a cell-based, multiplexed-readout assay that uses HepG2, a human liver cell line, with measurements taken at 24 hours after chemical dosing in a 24-well plate.ATG_AP_1_CIS is one of 52 assay component(s) measured or calculated from the ATG_CIS assay. It is designed to make measurements of mRNA induction, a form of inducible reporter, as detected with fluorescence intensity signals by Reverse transcription polymerase chain reaction (RT-PCR) and Capillary electrophoresis technology.Data from the assay component ATG_AP_1_CIS was analyzed into 1 assay endpoint. This assay endpoint, ATG_AP_1_CIS, was analyzed with bidirectional fitting relative to DMSO as the negative control and baseline of activity. Using a type of inducible reporter, measures of mRNA for gain or loss-of-signal activity can be used to understand the reporter gene at the transcription factor-level as they relate to the gene FOS and JUN. Furthermore, this assay endpoint can be referred to as a primary readout, because this assay has produced multiple assay endpoints where this one serves a reporter gene function. To generalize the intended target to other relatable targets, this assay endpoint is annotated to the dna binding intended target family, where the subfamily is basic leucine zipper.
Human liver HepG2 cells are transiently transfected with multiple reporter transcription units (MRTUs) in 6-well plates using FuGene 6 reagent (Roche; 3 ml FuGene/1 mg DNA). The MRTU constructs are regulated by a cis-regulating element (promoter). […] A major difference between the CIS and TRANS system is that in CIS activities of endogenous TFs are measured, whereas the TRANS assay evaluates changes in activities of exogenous, chimeric NR-Gal4 proteins. […] At the end of 24 hour incubation, total RNA was isolated using TriZol reagent (Invitrogen). The isolated RNA is then reverse-transcribed using oligo(dT) primer and Mo-MLV reverse transcriptase (Invitrogen) with DNAse I (Ambion) treatment for 30 min. The one-tenth of the produced cDNA was amplified by PCR using Taq DNA polymerase (Invitrogen) and two reporter sequence-specific primers. The PCR products were fluorescently labeled by primer extension with 6-arboxyfluorescein (6-FAM) 5'-labeled reporter sequence-specific primer (2 min at 95 C, 20 s at 68 C and 10 min at 72 C) and these products were digested with 5U of HpaI (New England Biolabs) for 2h at 37 C. The fragments were purified using Qiaquick PCR columns (Qiagen), analyzed on an ABI 3130xL genetic analyzer (Applied Biosystems) with peak positions identified by using a set of X-rhodamine (ROX)-labeled MapMarker1000 molecular weight standards (BioVentures). The raw capillary electrophoresis data was processed using Attagraph software (Attagene).
As to `COc1cc(OC)c(OC)cc1C=O`, the outcome was inactive. On to `[CH3][Sn]([CH3])([Cl])[Cl]`, for which the call was inactive.

On to `CC(C)(c1cc(Cl)c(O)c(Cl)c1)c1cc(Cl)c(O)c(Cl)c1`, for which the result was inactive.

Take `CC(C)C#N`: the result was inactive.

For `CCCCCCCCCCCCCCCC[N+](C)(C)C`, the AC50 is 100 µM (active).

With `Cc1ccc(N(SC(F)(Cl)Cl)S(=O)(=O)N(C)C)cc1`, the molecule was called inactive. As to `O=C(NC(=O)c1c(F)cccc1F)Nc1ccc(Oc2ccc(C(F)(F)F)cc2Cl)cc1F`, the outcome was inactive.

As to `CC1OC(C)OC(C)O1` (stereo not given), the molecule was classed as inactive. Regarding `O=P(O)(Oc1ccccc1)Oc1ccccc1`, the result was inactive. Take `N#Cc1cccc(C#N)c1`: the molecule was called inactive. As to `C[N+](=O)[O-]`, the outcome was inactive.

As for `[Cl-].[Cl-].[Cl-].[Yb+3]`, the molecule was called inactive. Take `CCOC(=O)C1OC1(C)c1ccccc1` (stereo not given): the outcome was inactive. In the case of `CC[N+](=O)[O-]`, the molecule was called inactive.

Regarding `CC1(C)CC(=O)CC(C)(C)N1[O]`, the molecule was classed as inactive. The same measure, in the same setting: the result for `CCCOC(=O)c1ccccc1C(=O)OCCC` reads “inactive”. As for `O=[N+]([O-])C=Cc1ccccc1`, the concentration at half-maximal activity (AC50) is 57.7 µM (active). `ClCCCCCCCl`: the outcome was inactive. In the case of `CCN(CC)C(=S)S`, the AC50 was 65.5 µM (active). Regarding `ClCC(Cl)Cl`, the call was inactive. As to `CSc1nc(N=[N+]=[N-])nc(NC(C)C)n1`, the result was inactive. Consider `CC(C)(O)C#N`, for which the molecule was classed as inactive. On to `Cc1ccc(C)c2ccccc12`, for which the molecule was called inactive. Take `CC=Cc1ccc2c(c1)OCO2`: the call was inactive.

`CCOP(=O)(OCC)Oc1ccc([N+](=O)[O-])cc1`: the outcome was inactive. Consider `C=Cc1cccc(CCl)c1`, for which the outcome was inactive. Take `O=[N+]([O-])O`: the call was inactive. `CCC(C)c1cc([N+](=O)[O-])cc([N+](=O)[O-])c1OC(=O)C=C(C)C` (stereo not given): the AC50 is 25.1 µM (active). As for `CCOP(O)OCC`, the call was inactive. Consider `O=[N+]([O-])c1cc([N+](=O)[O-])c2ccccc2c1`, for which the AC50 was 14.5 µM (active).

Take `O=C(O)COc1ccccc1`: the outcome was inactive. The same measure, in the same setting: the entry for `Nc1ccc([N+](=O)[O-])cc1N` is “inactive”; for `CCC(C)c1cc(C(C)(C)C)cc(-n2nc3ccccc3n2)c1O` (stereo not given) it is “inactive”; for `O=C(O)CCCc1ccc(N(CCCl)CCCl)cc1` it is “inactive”. On to `CCOC(=O)COc1ccc(Cl)cc1Cl`, for which the molecule was classed as inactive. Consider `O=C1C(Cl)=C(Cl)C(=O)C(Cl)=C1Cl`, for which the AC50 is 130 µM (active). Consider `Nc1ccc(-c2ccc(N)c(N)c2)cc1N`, for which the molecule was classed as inactive. `N#CC(c1ccccc1)c1ccccc1`: the molecule was classed as inactive.

On to `O=[N+]([O-])O.O=[N+]([O-])O.[Cd]`, for which the AC50 is 5.97 µM (active). Regarding `C=CCc1ccc(OC(=O)Cc2ccccc2)c(OC)c1`, the outcome was inactive.

In general, AC50 refers to the concentration giving half of the maximal activity seen.
